The nature of this test: NCI Yeast Anticancer Drug Screen. Data for the rad50 strain (AID 155).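 Note: 0% = growth of vehicle-only cultures of the same strain.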 Conditions: S. cerevisiae rad50 strain growth inhibition, stronger effect = higher value. As to the method: Growth inhibition of yeast strains with defined genetic alterations is measured as a screen for potential anti-cancer activity. Selected strains with alterations in DNA damage repair or cell cycle control were exposed to compounds and growth inhibition was measured relative to vehicle treated controls. The strain used in this assay is rad50

[1] abbreviates: at 5.0 µM (retest, dose inferred, filed as 0.5).
The mark [2] stands for this setting: at 50.0 µM (retest, dose inferred, filed as 5.0).

SMILES strings stand for the structures. Several values for one entry are separate records, joined by “and”; a condition that tells them apart may be missing. Identical values can stand only once. This is part of a sample that, as a whole, favours compounds with a hit. Of some 79,000 tested, about 15% had one in any assay. A structure can be active in one record and inactive in another. Activity calls are given as the source filed them. Cut-off read from the data, not from the text of the source: active = growth inhibition above about 70%; inactive = the rest.

As for `NC(=O)NC(=O)C(Cc1ccc(Cl)cc1)c1ccccc1` (configuration not stated), the growth inhibition reads like this: under setting [1], -1% (inactive); under setting [2], 17% (inactive); (at 50.0 µM) -15% (inactive).
For `COC(=O)C(=O)C(C(=O)C(c1ccccc1)c1ccccc1)c1nc2n(c1O)/C(=N/C(=O)Nc1ccc(Cl)cc1)N=N2` (configuration not stated), the growth inhibition under setting [1] is 0% (inactive), the growth inhibition under setting [2] was 41% (inactive) and the growth inhibition (at 50.0 µM) is 76.6% (active).
Regarding `CCCCCCCCCCCCCCCCBr`, the growth inhibition is, setting by setting: under setting [1], -1% (inactive); under setting [2], 0% (inactive); (at 50.0 µM) 99.5% (active).
As for `COC(O)C(=O)c1c2c(cc3c1CCC3)CCCC2` (configuration not stated), the growth inhibition runs as follows: under setting [1], 96% (active); under setting [2], 100% (active); (at 50.0 µM) 81.1% (active).
For the molecule `Cc1ccc(S(=O)(=O)SC/C=C\CSS(=O)(=O)c2ccc(C)cc2)cc1`, the growth inhibition is 4% (inactive) and 51% (inactive) under setting [1]; 97% (active) and 95% (active) under setting [2]; 93.3% (active) and 74.7% (active) (at 50.0 µM).
Consider `CCCCCCC(C)CC(CCCCCC)NCCOC(=O)c1ccc([N+](=O)[O-])cc1` (configuration not stated), for which the growth inhibition under setting [1] was 34% (inactive) and 18% (inactive); the growth inhibition under setting [2] was 98% (active) and 97% (active); the growth inhibition (at 50.0 µM) was 98.8% (active) and 99.2% (active).
In the case of `CCCCCCCCCCCCCCCC[N+](C)(C)c1nc(Cl)nc(Cl)n1`, the growth inhibition is, setting by setting: under setting [1], 99% (active); under setting [2], 99% (active); (at 50.0 µM) 99.3% (active).
For the molecule `CC[N](CC)[Ge]([CH2]C)[CH2]C.C[CH2][Ge]([CH2]C)[CH2]C`, the growth inhibition was 40% (inactive) under setting [1], 99% (active) under setting [2] and 87% (active) (at 50.0 µM).
As to `COC1/C=C/OC2(C)Oc3c(C)c(O)c4c(c3C2=O)C(=O)C=C(NC(=O)/C(C)=C\C=C\C(C)C2OC(C)(C)OC(C2C)C(C)C(OC(C)=O)C1C)C4=O` (configuration not stated), the growth inhibition runs as follows: under setting [1], 2% (inactive); under setting [2], 89% (active); (at 50.0 µM) 51.9% (inactive).
Take `CC(C)C1=CC23CCC4C(C)(C(=O)O)CCCC4(C)C2CC1C1C(=O)OC(=O)C13` (configuration not stated): the growth inhibition was 93% (active) under setting [1]; 99% (active) under setting [2]; 99.3% (active) and 99.5% (active) (at 50.0 µM).
As for `Nc1ccc(Cc2ccc(Br)cc2)cc1`, the growth inhibition is 28% (inactive) under setting [1], 98% (active) under setting [2] and 99.2% (active) (at 50.0 µM).
With `Clc1ccc(CN2CCCN(Cc3ccc(Cl)cc3)C2c2cc3ccccc3c3ccccc23)cc1`, the growth inhibition is, setting by setting: under setting [1], 49% (inactive); under setting [2], 99% (active); (at 50.0 µM) 70% (active).
For `COc1cc2c(c(OC)c1OC)-c1ccc(SC)c(=O)cc1C(NC(=O)c1ccccc1)CC2` (configuration not stated), in that order: -9% (inactive), 65% (inactive) and 79.8% (active).
Regarding `Nc1cc2ccccc2c2c1ccc1ccccc12`, the growth inhibition by setting is: under setting [1], -159% (inactive) and 6% (inactive); under setting [2], 4% (inactive) and 95% (active); (at 50.0 µM) 96.5% (active) and 89.7% (active).

(Values after PubChem BioAssay (NCI).)
